Screening results from PubChem BioAssay.
SMN2 splice enh – enhancers of SMN2 splice variant expression; Potency, µM (highest dose often 46.1 µM), without a hit: at the highest dose activity change, positive = activation, actives largely listed as activators; 210,000 compounds, 2.8% hits; AID 1458; HEK293 SMN2-luciferase splicing reporter, luminescence, 30-36 h; further: % of control where 0% means no effect; nearly all actives have a fitted effect of over 55% in size
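HEK293 cells carry an SMN2 minigene-luciferase reporter in which exon 7 inclusion puts luciferase in frame. Cells were seeded at 2000 cells/well, attached for 10-12 hours, then exposed to compounds for 30-36 hours at 37C before ONE-Glo luminescence.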
NPC1 prom act – activators of NPC1 promoter | Huh7 NPC1 promoter luciferase reporter, 24 h | Potency, µM (top dose mostly 9.22 µM), for the others: top-dose activation, hits mostly activators | 320,000 compounds, 2.4% hits | AID 485313; further: % of control where 0% means no effect; nearly all actives have a fitted effect of over 60% in size
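Stably transfected Huh7 (NPC1 promoter→luciferase), 1500 cells/well in Opti-MEM + 10% FBS, 2 h settle, then compound 24 h at 37 °C. Luminescence after 10 min with Amplite reagent.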
Rab9 prom act – activators of Rab9 promoter. Huh7 Rab9 promoter-luciferase reporter, luminescence, 24 h. Potency, µM (top dose mostly 9.22 µM), without a hit: at the top dose activation, negative = inhibition, actives largely listed as activators. 320,000 compounds, 2.8% hits. AID 485297; further: % of control where 0% means no effect; nearly all actives have a fitted effect of over 60% in size
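Rab9 promoter-driven luciferase in stably transfected Huh7 cells; 1500 cells/well rested 2 h, exposed to compound in DMSO for 24 h at 37 °C, 5% CO2. Luminescence read 10 min after adding luciferase reagent at ambient temperature.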
ELG1 DNA repair – inhibitors of ELG1-dependent DNA repair in HEK293T cells. HEK293T ELG1-luciferase reporter, luminescence, 16 h; DNA damage induced by 5-fluorouridine. Potency, µM (doses to about 46.1 µM), inactives show at the top dose activity change, negative = inhibition, usual class: inhibitors. 330,000 compounds, 2.3% hits. AID 504467; further: on the % scale 0 is the no-effect control and ±100 the full control effect; nearly all actives have a fitted effect of over 55% in size
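Reporter activity after DNA damage by 5-fluorouridine is monitored. Compound-treated cells incubate 16 hr at 37 °C, then ONE-Glo is added for 30 min before luminescence reading.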
ELG1 genotox – genotoxicity induction in ELG1-luciferase HEK293T cells. HEK293T ELG1-luciferase reporter, luminescence, 16 h. Potency, µM (series often up to 46 µM), for the others: top-dose activity change, positive = activation, hits mostly activators. 330,000 compounds, 1.3% hits. AID 504466; further: % of control where 0% means no effect; nearly all actives have a fitted effect of over 60% in size
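16 hr compound incubation (37 °C, 5% CO2) of HEK293T cells carrying luciferase-tagged ELG1; luciferase then measured by ONE-Glo luminescence after 30 min at RT.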
FLuc modulator – firefly luciferase modulation, counter-screen for miR-21 project. P08659. purified FLuc, Km substrates, luminescence inhibition. 360,000 compounds, 6.9% hits. Potency, µM (series often up to 57.5 µM), for inactives: at the highest dose activity change, negative = inhibition, actives largely listed as inhibitors. AID 588342;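 further: plate controls were vehicle for no effect and reference inhibitor for full effect; nearly all actives have a fitted effect of over 55% in size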
Target sequence (P08659 whole entry, looked up): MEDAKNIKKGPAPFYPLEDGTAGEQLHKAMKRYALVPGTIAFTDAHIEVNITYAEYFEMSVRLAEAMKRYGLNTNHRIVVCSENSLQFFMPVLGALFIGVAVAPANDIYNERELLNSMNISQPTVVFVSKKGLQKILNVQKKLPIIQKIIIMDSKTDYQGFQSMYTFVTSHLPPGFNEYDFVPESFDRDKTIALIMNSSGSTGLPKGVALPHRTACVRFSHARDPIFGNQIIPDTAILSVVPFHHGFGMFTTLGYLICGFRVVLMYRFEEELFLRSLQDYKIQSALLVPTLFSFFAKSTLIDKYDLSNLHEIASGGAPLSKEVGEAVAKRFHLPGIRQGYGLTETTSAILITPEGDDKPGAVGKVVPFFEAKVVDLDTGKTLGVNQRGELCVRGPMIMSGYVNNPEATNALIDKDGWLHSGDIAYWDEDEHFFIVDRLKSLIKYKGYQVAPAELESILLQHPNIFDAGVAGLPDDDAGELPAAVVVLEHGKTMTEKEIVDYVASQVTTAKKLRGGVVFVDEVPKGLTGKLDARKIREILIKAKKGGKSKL
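Biochemical qHTS of compounds, final roughly 60 µM downward over six points, against 10 nM purified firefly luciferase using Km concentrations of substrates (10 uM D-luciferin, 10 uM ATP) in Tris acetate pH 7.5 buffer; luminescence output.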
* marks the source's active call; other numbers are inactive results; ? = inconclusive; / = no result shown; ! = not confirmed by another sample. Shown are actives, neighbours in structure and some others; about 9.2% of the full set was active somewhere. The call rests on the fitted dose curve; in most records, active means well fitted curve in the direction sought with a large enough effect; inconclusive means small, poorly fitted or top-dose-only effect, or another doubt; inactive means no such curve, though single readings can be large; an effect the other way counts as inactive or inconclusive. Potency means the concentration at half of the fitted maximal effect.

SMILES	SMN2 splice enh	NPC1 prom act	Rab9 prom act	ELG1 DNA repair	ELG1 genotox	FLuc modulator
CCOC(=O)c1cc(CC)sc1NC(=O)c1cccc(N2C(=O)CCC2=O)c1	-4%	0%	-2%	18µM*	-3%	-9%
Cc1cc(NC(=O)CS(=O)(=O)c2cn(Cc3cccc(F)c3)c3ccccc23)no1	-15%	-2%	-3%	21µM*	-14%	4%
COCCCN1C(=O)c2ccc(C(=O)NCc3ccccn3)cc2C1=O	/	-3%	0%	6%	-1%	3%
CC(C(=O)Nc1ccccc1)N(C)Cc1cccs1 (stereo not given)	/	-4%	1%	2%	-4%	0%
COc1ccc(NC(=O)c2cc3c(s2)CCC(C)C3)cc1S(=O)(=O)N1CCOCC1 (stereo not given)	-65%	-9%	-18%	23µM*	-15%	?
O=C(Nc1cccc2nsnc12)c1cccs1	71%	?	3.2µM*!	?	?	13µM*!
CCOC(=O)c1c(C)[nH]c(C2=NNC(=Nc3ccccc3)SC2)c1C	/	?	2.5µM*	?	-6%	12µM*
O=C(NN=C1CCCCCC1)c1c[nH]c2ccccc12	7%	0%	-1%	14%	-1%	12µM*
Cc1ccc(CN(C(=O)CNC(=O)c2cccs2)C(C(=O)NCC2CCCO2)c2ccccc2)cc1 (stereo not given)	?	0%	-1%	9.2µM*	-8%	1%
Cc1ccc([N+](=O)[O-])cc1N/C=C1\CCc2ccccc2C1=O	-6%	4.5µM*	?	?	12%	?
CCN(CC)C(=O)COc1ccc(N(C)S(=O)(=O)c2ccc(NC(C)=O)cc2)cc1	/	0%	-2%	?	0%	-1%
CCOC(=O)c1sc(=NC(=O)c2cccc(Br)c2)n(C)c1C	/	?	4.5µM*	?	?	-20%
COc1ccc(C(=O)O)cc1S(=O)(=O)Nc1ccc2cn[nH]c2c1	/	/	/	12%	-3%	/
O=C(Nc1ccc2c(c1)OCO2)c1ccccn1	/	1.8µM*	1.4µM*	?	?	9.5µM*
CCCCCn1nc(C(=O)N(CC(C)C)c2c(N)n(CCCC)c(=O)[nH]c2=O)c2ccccc2c1=O	/	8%	2%	29%	-3%	-1%
O=C(N/N=C/c1ccncc1)c1cc(-c2ccc(Br)s2)[nH]n1	/	11%	-2%	4%	1%	15µM*
COc1ccccc1OCCSc1nc2ccccc2n1CC(N)=O	/	-3%	5%	?	3%	15µM*
COc1ccc(Cl)cc1NC(=O)CN(C)C(=O)c1cc(C)oc1C	/	-2%	-4%	-15%	1%	0%
COc1cccc(-c2nn(-c3ccccc3)cc2/C=C(/NC(=O)c2ccccc2)C(=O)O)c1	/	-1%	-1%	?	1%	27µM*
CCOc1ccc(-c2ccc(CO)o2)cc1N	/	/	/	/	/	15µM*
C=CCn1cccc(C(=O)Nc2cc(OC)cc(OC)c2)c1=O	19%	5%	26%	11%	5%	?
COC(=O)[C@@H](NC(=O)O[C@@H]1C(=O)c2cc(OC)ccc2O[C@H]1c1ccc(OC)c(Br)c1)C(C)C	12%	/	/	/	/	/
COc1ccc(Cl)cc1NC(=O)N1CCC2(CC1)Oc1ccccc1C(=O)N2Cc1ccc(F)cc1	/	/	/	/	/	-11%
CN1N=C(C(=O)N2CCc3c([nH]c4ccccc34)C2c2ccccc2Cl)CCC1=O (stereo not given)	/	14%	5µM*	?	?	15µM*
Cc1ccc(/C=N/NC(=O)c2nnn(-c3nonc3N)c2C(C)C)o1	/	-15%	3%	6%	-3%	?
